Screens deposited in PubChem by National Center for Advancing Translational Sciences (NCATS).
TDP1 cell noCPT = qHTS for Inhibitors of human tyrosyl-DNA phosphodiesterase 1 (TDP1): qHTS in cells in absence of CPT. DT40 Tdp1-/- hTDP1 cells, no CPT, ATP luminescence, 48 h. Potency, µM (series often up to 46.2 µM), for the others: at the highest dose activity change, negative = growth inhibition, most hits filed as inhibitors. 420,000 tested, 15% active; also: potency is read from the fitted curve at half-maximal effect; nearly all actives have a fitted effect of over 55% in size
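Compound effects on proliferation are scored in DT40 Tdp1-/-;hTDP1 cells in the absence of CPT. ATP levels (CellTiter-Glo luminescence) are recorded after a ≥48 hr, 37 °C incubation.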
DT40 TDP1 CPT = growth inhibition of DT40 Tdp1-/-;hTDP1 cells with camptothecin (screen for TDP1 inhibitors); 420,000 tested, 12% active; chicken DT40 Tdp1-/-;hTDP1 cells + 20 nM CPT, ATP luminescence, 48 h; Potency, µM (highest dose often 46.2 µM), for the others: top-dose activity change, negative = growth inhibition, most hits filed as inhibitors; AID 686979; also: potency is read from the fitted curve at half-maximal effect; nearly all actives have a fitted effect of over 55% in size
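Chicken DT40 Tdp1-/- cells complemented with human TDP1, 400 cells/well, exposed to compounds plus 20 nM camptothecin for at least 48 h at 37 C; viability read as ATP content by CellTiter-Glo luminescence.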
IL-1B inflam inh = inflammasome signaling inhibition, IL-1 beta readout; THP-1 LPS/ATP IL-1B secretion, AlphaLISA, 16 h; stronger effect = lower value; activity change, % at 57.5 µM; 360,000 tested, 4.7% active; AID 743279; in the data active = activity change below about -50%; inconclusive = mostly about -30% to -49%
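Secreted IL-1B measured by AlphaLISA bead assay after 16 h compound exposure of THP-1 cells; compounds (final up to 57.5 uM) added 1 h before LPS (250 ng/mL) and ATP (1.25 mM) stimulation; lower signal means less secretion.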
HT1080 IDH1KD tx = kills HT-1080 cells with IDH1 knockdown; HT-1080 IDH1 knockdown viability, ATP luminescence, 48 h; Potency, µM (titrated, usually from 46.1 µM), for the others: top-dose activity, negative = toxicity, hits mostly cytotoxic; 360,000 tested, 2% active; AID 686971;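 also: potency is read from the fitted curve at half-maximal effect; 0% = DMSO wells and -100% = cell-free medium wells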
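Luminescent ATP read-out (CellTiter-Glo, 10 min at room temperature) after 48 h compound exposure at 37 °C gave viability of IDH1-knockdown HT-1080 cells. Activity was normalised to DMSO and cell-free wells, then fitted as concentration-response curves.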
HT1080NT lethal = kills 2HG-producing HT-1080-NT fibrosarcoma cells; HT-1080-NT fibrosarcoma viability, CellTiter-Glo ATP luminescence, 48 h; Potency, µM (top dose mostly 46.1 µM), for inactives: top-dose activity, negative = less viability, hits mostly cytotoxic; 360,000 tested, 1.6% active;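 also: NT is the 2HG producing partner of a matched IDH1 knockdown line; potency is read from the fitted curve at half-maximal effect; 0% = DMSO-treated cells and -100% = media-only wells without cells; nearly all actives have a fitted effect of over 55% in size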
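Compounds were tested in concentration-response format on HT-1080-NT cells for 48 hours at 37 degrees C. Cell viability came from CellTiter-Glo luminescence; curves were classified by r2, response magnitude and activity.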
The depositor's hits bear a star. Most compounds without a hit are left out; they make up all but 19% or so of the library. Unless noted, calls follow the shape of the dose curve; as a rule, active = well fitted curve in the direction sought with a large enough effect; inconclusive = small, poorly fitted or top-dose-only effect, or another doubt; inactive = no such curve, though single readings can be large; an effect the other way counts as inactive or inconclusive. Unless noted, % is scaled to controls: 0 for no effect and ±100 for the full control effect.

How did OCC1CO1 (centres undefined) do in these assays?
TDP1 cell noCPT: 2%; DT40 TDP1 CPT: 16%; IL-1B inflam inh: 10; HT1080 IDH1KD tx: 4%; HT1080NT lethal: 3%

What do the screens show for `CN1C(=O)NC(=O)C(N=Nc2ccc(Cl)cc2)C1=O` (centres undefined)?
TDP1 cell noCPT: inconclusive; DT40 TDP1 CPT: -8%; IL-1B inflam inh: -19; HT1080 IDH1KD tx: 3%; HT1080NT lethal: -3%

Results for COc1cc2c(cc1OC)[C@H]1C(=O)c3ccc4c(c3O[C@H]1CO2)C[C@@H](C(C)(C)O)O4 ?
TDP1 cell noCPT: 12µM*; DT40 TDP1 CPT: 15µM*; IL-1B inflam inh: 19; HT1080 IDH1KD tx: -2%; HT1080NT lethal: -4%

How did CCC1(NS(=O)(=O)c2ccc(N)cc2)C(=O)N(C)C(=O)N(C)C1=O do in these assays?
TDP1 cell noCPT: inconclusive; DT40 TDP1 CPT: inconclusive; IL-1B inflam inh: 19; HT1080 IDH1KD tx: -22%; HT1080NT lethal: 5%

How did COC(=O)N1CCC2(CCCN(C)C2)CC1 do in these assays?
TDP1 cell noCPT: -20%; DT40 TDP1 CPT: 27%

How did Cc1cc(OCC(=O)N2CCC(C(=O)O)CC2)c2c3c(c(=O)oc2c1)CCC3 do in these assays?
TDP1 cell noCPT: 9%; DT40 TDP1 CPT: -1%; IL-1B inflam inh: 13; HT1080 IDH1KD tx: 6%; HT1080NT lethal: 7%

Results for CC(=O)OC1CC[C@]2(C#N)[C@H]3CC[C@]4(C)[C@H](C5C=CC(=O)O5)CCC4(O)C3CCC2(O)C1 (some centres undefined) ?
TDP1 cell noCPT: inconclusive; DT40 TDP1 CPT: inconclusive; IL-1B inflam inh: -23; HT1080 IDH1KD tx: 15µM*; HT1080NT lethal: 26µM*

How did C=CCOC(Cn1ccnc1)c1ccc(Cl)cc1Cl (centres undefined) do in these assays?
TDP1 cell noCPT: 9.4µM*; DT40 TDP1 CPT: 30µM*; IL-1B inflam inh: 8; HT1080 IDH1KD tx: 1%; HT1080NT lethal: -4%

How did C=CCn1c(O)c(/C=N/NC(=O)CCCC)c(=O)[nH]c1=S do in these assays?
TDP1 cell noCPT: -1%; DT40 TDP1 CPT: 1%; IL-1B inflam inh: 14; HT1080 IDH1KD tx: 7%; HT1080NT lethal: -3%

Results for N#CC(C#N)=NNc1ccc(-n2ccc(C(F)(F)F)n2)cc1 ?
TDP1 cell noCPT: 1.6µM*; DT40 TDP1 CPT: 2.3µM*; IL-1B inflam inh: -83*; HT1080 IDH1KD tx: 4.6µM*; HT1080NT lethal: inconclusive

How did COc1ccc2c(c1)C(c1ccc(N(CCCl)CCCl)cc1)=NCC2 do in these assays?
TDP1 cell noCPT: 13µM*; DT40 TDP1 CPT: 16µM*; IL-1B inflam inh: -90*; HT1080 IDH1KD tx: 26µM*; HT1080NT lethal: inconclusive

Results for O=C(Nc1ccc(OC(F)(F)F)cc1)c1cccn(Cc2ccccc2Cl)c1=O ?
TDP1 cell noCPT: -1%; DT40 TDP1 CPT: 1%

Results for COc1ccccc1N1CCN(C(=O)c2cc3c(-c4ccccc4F)nn(C)c3s2)CC1 ?
TDP1 cell noCPT: 6.5µM*; DT40 TDP1 CPT: inconclusive

What do the screens show for `CCCCCCn1c(O)c(/C=N/N2CCCCCC2)c(=O)[nH]c1=O`?
TDP1 cell noCPT: -27%; DT40 TDP1 CPT: -8%; IL-1B inflam inh: 24; HT1080 IDH1KD tx: 14%; HT1080NT lethal: 14%

Results for CN1CCN(CC(=O)Nc2ccc(Cl)cc2C(=O)c2ccccc2)CC1 ?
TDP1 cell noCPT: inconclusive; DT40 TDP1 CPT: -18%; IL-1B inflam inh: -10; HT1080 IDH1KD tx: -6%; HT1080NT lethal: -15%
